RORg inh = ROR gamma (mouse) transcription inhibition. P51450. Potency, µM (titrated, usually from 53.6 µM), for the others: at the top dose activity change, negative = inhibition, actives largely listed as inhibitors. 310,000 tested, 5.4% active. Drosophila S2 Gal4-RORgamma UAS-luciferase reporter, 20 h. AID 2551; further: potency means the concentration at half of the fitted maximal effect; on the % scale 0 is the no-effect control and ±100 the full control effect; nearly all actives have a fitted effect of over 60% in size
Target sequence (P51450 whole entry, looked up, the tested form may be a part): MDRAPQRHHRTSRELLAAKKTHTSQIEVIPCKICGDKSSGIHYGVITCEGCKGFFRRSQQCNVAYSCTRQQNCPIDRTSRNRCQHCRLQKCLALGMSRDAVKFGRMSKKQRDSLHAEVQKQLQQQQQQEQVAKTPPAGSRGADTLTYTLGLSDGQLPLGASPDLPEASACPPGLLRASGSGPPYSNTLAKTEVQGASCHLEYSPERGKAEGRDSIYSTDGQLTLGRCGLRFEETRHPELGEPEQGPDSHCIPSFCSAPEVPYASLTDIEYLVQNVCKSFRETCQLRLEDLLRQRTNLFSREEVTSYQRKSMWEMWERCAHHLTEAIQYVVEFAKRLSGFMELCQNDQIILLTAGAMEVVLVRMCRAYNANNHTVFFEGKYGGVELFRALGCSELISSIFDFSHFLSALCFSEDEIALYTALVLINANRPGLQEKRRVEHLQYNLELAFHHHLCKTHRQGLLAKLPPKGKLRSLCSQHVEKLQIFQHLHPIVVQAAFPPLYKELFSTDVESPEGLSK
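Drosophila S2 cells stably expressing Gal4-DBD/mouse RORγ fusion under metallothionein promoter plus UAS-luciferase; compound 1 h, then 700 uM CuSO4 induction for 20 h at ambient temperature; inhibition read as reduced luminescence.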
p53 reactivation = re-activators of mutant p53; H1299 p53-A138V BP100-luciferase reporter, luminescence, 24 h; Potency, µM (doses to about 92.2 µM), inactives show at the top dose activity change, positive = activation, hits mostly activators; 320,000 tested, 0.063% active; further: potency means the concentration at half of the fitted maximal effect; % of control where 0% means no effect; nearly all actives have a fitted effect of over 45% in size
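p53-null H1299 cells stably carrying temperature-sensitive p53-A138V and a BP100-luciferase reporter were pinned with compounds (4-point, 1:5 series) and held 24 hrs at 37 deg C. Luminescence was read 10 min after detection reagent.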
VP16 counter = counter-screen for ROR gamma inhibitors: Gal4-VP16 reporter | Drosophila S2 Gal4-VP16 UAS-luciferase, luminescence, 20 h | Potency, µM (series often up to 53.6 µM), for the others: at the highest dose activity, negative = inhibition, most hits filed as inhibitors | 310,000 tested, 3.5% active;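 further: Gal4-VP16 expression switched on by copper sulfate through the metallothionein promoter; potency means the concentration at half of the fitted maximal effect; on the % scale 0 is the no-effect control and ±100 the full control effect; nearly all actives have a fitted effect of over 50% in size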
Six1-Eya2 inh = Six1/Eya2 interaction inhibition; Q15475+O00167; activity change, % (no concentration beside the values); 360,000 tested, 0.56% active; AlphaScreen GST-Six1/His-Eya2 binding, biochemical; stronger effect = lower value; in the data active means activity change below about -65%; inconclusive means mostly about -30% to -63%; further: on the % scale 0 is the no-effect control and ±100 the full control effect
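GST-Six1 + His-Eya2 (5X stock: 250/500 nM); Tris pH 8.0, 300 mM NaCl, 0.05% BSA, 0.02% Tween 20; GSH donor/Ni acceptor beads; 1 h 37 °C dark; AlphaScreen readout.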
CtBP-E1A inh = CtBP/E1A binding inhibition | 340,000 tested, 0.49% active | activity change, % (concentration not given with the values) | AlphaScreen GST-E1A/His-CtBP binding, 1536-well; stronger effect = lower value; in the data active means activity change below about -65%; inconclusive means mostly about -30% to -63%; further: on the % scale 0 is the no-effect control and ±100 the full control effect
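In 5 uL wells, 23 nL compound meets equimolar GST-E1A and His-CtBP (5X stock 125 nM each) for 2 h, 37 °C. Beads (5X, 50 ug/mL) then 1 h, 37 °C, dark.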
* marks the source's active call; other numbers are inactive results; [ ] = another dose, or the depositor's remark. This is a sample that favours compounds with a hit; in the whole collection about 5.4% have one here. Unless noted, the call rests on the fitted dose curve; in most records, active means well fitted curve in the direction sought with a large enough effect; inconclusive means small, poorly fitted or top-dose-only effect, or another doubt; inactive means no such curve, though single readings can be large; an effect the other way counts as inactive or inconclusive.

What do the screens show for `COc1ccc(OC(=O)N2C/C(=C/c3ccccc3)C(=O)/C(=C\c3ccccc3)C2)cc1`?
Six1-Eya2 inh: -2; CtBP-E1A inh: 21

What do the screens show for `CCC1=NN(C(=O)c2ccc(Br)cc2)C(O)(c2ccccc2)C1` (configuration not stated)?
RORg inh: 13µM*; p53 reactivation: 2%; VP16 counter: 7.1µM*; Six1-Eya2 inh: -7; CtBP-E1A inh: 6

How did Cc1cc(-c2ccc(Cl)cc2Cl)c(C#N)c(=O)[nH]1 do in these assays?
RORg inh: 18%; p53 reactivation: 4%; VP16 counter: -14%; Six1-Eya2 inh: 0; CtBP-E1A inh: 2

What do the screens show for `Cc1nn(-c2ccccc2)c(Cl)c1CN(C(=O)CCl)c1cccc2ccccc12`?
RORg inh: 14µM*; p53 reactivation: -30%; VP16 counter: inconclusive; Six1-Eya2 inh: -9; CtBP-E1A inh: 7

How did Cc1ccc(S(=O)(=O)Nc2cccc3cccnc23)c([N+](=O)[O-])c1 do in these assays?
RORg inh: 0.79µM*; p53 reactivation: -18%; VP16 counter: 0.89µM*; Six1-Eya2 inh: -91*; CtBP-E1A inh: -80*

What do the screens show for `CCCCN(CC)Cc1ccc(CNC(=S)Nc2ccc(C)cc2Cl)o1`?
RORg inh: 16µM*; p53 reactivation: 10%; VP16 counter: -27%; Six1-Eya2 inh: -1; CtBP-E1A inh: -7

What do the screens show for `Cc1ccc(NC(=S)N/N=C/c2ccc(OCCC(C)C)cc2)c(C)c1`?
RORg inh: 6.3µM*; p53 reactivation: 4%; VP16 counter: 3.2µM*; Six1-Eya2 inh: -7; CtBP-E1A inh: -4

How did Nc1nonc1-n1nnc(C(=O)N/N=C/c2cccc(F)c2)c1-c1ccccc1 do in these assays?
RORg inh: -4%; p53 reactivation: -5%; VP16 counter: 3%; Six1-Eya2 inh: inconclusive; CtBP-E1A inh: -1

Results for Cc1nc(NC(=O)CSc2nnnn2Cc2ccccc2)sc1C ?
RORg inh: 33%; p53 reactivation: 0%; VP16 counter: 24%; Six1-Eya2 inh: 0; CtBP-E1A inh: -6

How did CCNC(=O)N1CCCC(C(=O)c2ccc(OC)c(OC)c2)C1 (configuration not stated) do in these assays?
RORg inh: 1%; p53 reactivation: -3%; VP16 counter: -3%; Six1-Eya2 inh: 9; CtBP-E1A inh: 7

Results for CCOC(=O)Cc1nnc(NC(=O)c2ncn[nH]2)s1 ?
RORg inh: -18%; p53 reactivation: 4%; VP16 counter: 2%; Six1-Eya2 inh: inconclusive; CtBP-E1A inh: -71*

Results for COC(=O)c1ccc(NC(=S)NC(=O)c2cc(-c3ccccc3)nc3ccccc23)cc1 ?
RORg inh: 0.45µM*; p53 reactivation: -1%; VP16 counter: 2µM*; Six1-Eya2 inh: -11; CtBP-E1A inh: inconclusive

What do the screens show for `Cc1cc(C)c2nc(Nc3nc(-c4ccccc4)cc(=O)[nH]3)nc(C)c2c1`?
RORg inh: 0.63µM*; p53 reactivation: 0%; VP16 counter: 2.2µM*; Six1-Eya2 inh: 0; CtBP-E1A inh: -12

What do the screens show for `Cc1[nH]ccc(=O)c1Cc1c(Cl)cccc1Cl`?
RORg inh: 11%; p53 reactivation: -1%; VP16 counter: 2%; Six1-Eya2 inh: -1; CtBP-E1A inh: 9

What do the screens show for `COc1ccc([C@H]2CC(=O)C=C(/C=C/c3ccccc3)C2)cc1OC`?
p53 reactivation: -30%; Six1-Eya2 inh: -26

How did COc1ccc(N=C2C(=Nc3ccc(OC)cc3)N(c3ccccc3)C(=S)N2C(=O)c2ccc(Cl)cc2)cc1 do in these assays?
RORg inh: 14µM*; p53 reactivation: inconclusive; VP16 counter: inconclusive; Six1-Eya2 inh: -20; CtBP-E1A inh: -6

What do the screens show for `Fc1c(F)c(-n2nnc3ccccc32)c(F)c(F)c1Cl`?
RORg inh: -10%; p53 reactivation: 5%; VP16 counter: 10%; Six1-Eya2 inh: 18; CtBP-E1A inh: 4

What do the screens show for `Cn1c(-c2ccccc2)cc2c3no[n+]([O-])c3ccc21`?
RORg inh: 6.3µM*; p53 reactivation: 7.1µM*; VP16 counter: inconclusive; Six1-Eya2 inh: -16; CtBP-E1A inh: -18

How did C=C(C)Cn1c(SCC(=O)N/N=C/c2c(O)ccc3ccccc23)nc2ccccc2c1=O do in these assays?
RORg inh: 0.63µM*; p53 reactivation: 11%; VP16 counter: 2.5µM*; Six1-Eya2 inh: -9; CtBP-E1A inh: 2

Results for NC(N)=NS(=O)(=O)c1ccc(NC(=S)NC(=O)Cc2ccc(Cl)cc2)cc1 ?
RORg inh: 6%; p53 reactivation: 7%; VP16 counter: -2%; Six1-Eya2 inh: -3
